We go through eight molecules from PubChem BioAssay (NCI).

Holding throughout (assay): NCI-60 one-dose screen, 48 h (100 = growth as untreated, 0 = no growth, -100 = all killed)
Holding throughout (conditions): 10 µM unless noted

For assay [1], the system named is NCI-H23 lung.
Assay [2] deals with NCI-H226 lung.
For assay [3], the system named is NCI-H322M lung.
Assay [4] concerns HOP-62 NSCLC.
The test system of assay [5] is NCI-H460 lung.
The test system of assay [6] is HOP-92 NSCLC.
In assay [7] the test system is NCI-H522 lung.
Assay [8] has as its system A549/ATCC NSCLC.
In assay [9] the test system is 786-0 renal.
The test system of assay [10] is COLO 205 colon.
Assay [11] concerns DU-145 prostate.
The test system of assay [12] is K-562 leukemia.
Assay [13] concerns MALME-3M melanoma.
Assay [14] has as its system MDA-MB-231 breast.
Assay [15] relates to RXF 393 renal.
Assay [16] concerns SF-268 CNS.
The test system of assay [17] is SF-295 CNS.
Assay [18] relates to SF-539 CNS.
Assay [19] concerns UACC-257 melanoma.
Assay [20] deals with M14 melanoma.

Compounds without any hit were thinned out: in the full panel of roughly 83,000, 20% have a hit.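 Single-dose data. Exposure time 48 hours. Values below 10 considered active.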 A number with no mark means an inactive call. Active and inactive are the calls of the source.

For `COC1C(O)CC(OC2CC(OC3CC(O[C@@H]4C(=O)c5c(cc6cc(OC7CC(OC8CC(O)C(O)C(C)O8)C(O)C(C)O7)c(C)c(O)c6c5O)CC4[C@H](OC)C(=O)O)OC(C)C3O)OC(C)C2O)OC1C` (stereo not given in full), the growth in assay [1] was 6.6% (active); in assay [2], -36.1% (active); in assay [3], 14.5%; in assay [4], 1.26% (active); in assay [5], 13.5%; in assay [6] it was 20.4%. The growth in assay [7] is -13.7% (active); in assay [8], 8.44% (active); in [9] it was 34.7%; in [10], 14.7%; in assay [11], 22.3%; in assay [12], 21.2%. Moreover, the growth in assay [13] was 13.9%; in assay [14], 48.4%; in assay [15], -45.7% (active); in [16] it was 28.4%; in [17], 10.9%; in assay [18] it was 5.86% (active). Further, the figures for the growth in assay [19] and in assay [20] were -8.56% (active) and 35.4%, respectively.
For the molecule `O=c1cc(-c2ccccc2)nc(SCc2nc3cc(Cl)c(Cl)cc3[nH]2)[nH]1`, the growth is 90.9% in assay [1]; 101% in [2]; 90.7% in assay [3]; 93.2% in assay [4]; 111% in assay [5]; 104% in assay [6]. Also, the growth in assay [7] is 85.3%; in assay [8] it was 114%; in [9], 96.7%; in [10], 108%; in assay [11], 106%; in [12], 88.8%. Also, the growth is 103% in assay [13]; 102% in assay [14]; 107% in assay [15]; 101% in assay [16]; 102% in assay [17]; 94.3% in assay [18]. Further, the growth is 103% in assay [19] and 104% in assay [20].
For `Cn1cc(-c2nc3c(F)cc4[nH]ncc4c3c3c2CCCC3)c(C(F)(F)F)n1`, the growth was 37.7% in [1]; 67.3% in [2]; 47.6% in assay [3]; 31% in [4]; 37.5% in assay [5]; -7.54% (active) in assay [6]. For the same molecule, the growth in assay [7] was 0.529% (active); in [8] it was 17.3%; in assay [9], 42.7%; in assay [10], 35.6%; in assay [11], 52.3%; in assay [12], 19.3%. In addition, the growth in assay [13] was 59.7%; in assay [14], 48.9%; in [15] it was 23%; in [16], 47.7%; in assay [17] it was 49.2%; in assay [18] it was 27.9%. In addition, the values for the growth in assay [19] and in assay [20] were 53.5% and 30.1%, respectively.
`CCOC(=O)/C=C1\S/C(=N\Nc2cc(=O)[nH]c3ccc(Br)cc23)N(c2ccccc2)C1=O`: the growth in assay [1] is 88.1%; in assay [2] it was 84.1%; in [3], 90.5%; in [4], 91.2%; in assay [5], 95.9%; in assay [6] it was 81.5%. Besides, the growth in assay [7] was 31.4%; in assay [8], 103%; in assay [9] it was 86%; in assay [10], 46.6%; in assay [11], 85.2%; in assay [12] it was 13.4%. For the same molecule, the growth was 82% in assay [13]; 86.2% in assay [14]; 35.2% in [15]; 85.6% in assay [16]; 100% in assay [17]; 80.8% in assay [18]. Besides, the growth in assay [19] was 89.9%; in [20], 89.5%.
With `Cn1c(=O)[nH]c(=O)c2nc3c(nc21)-c1ccccc1C3=O`, the growth in assay [1] was 95.6%; in [2], 92.2%; in [3], 102%; in assay [4], 94.3%; in [5], 102%; in assay [6] it was 100%. Also, the growth is 96.4% in [7]; 106% in [8]; 101% in assay [9]; 114% in assay [10]; 104% in [11]; 99% in assay [12]. Besides, the growth was 102% in assay [13]; 101% in [14]; 99.3% in assay [15]; 99.3% in assay [16]; 97.7% in assay [17]; 95.8% in [18]. The growth in assay [19] was 102%; in assay [20], 99.4%.
Turning to `COc1cc(/C=C/c2cc(/C=C/c3ccc(O)c(OC)c3)n(C(=O)Nc3ccc(Cl)cc3)n2)ccc1O`, the growth in [1] is 3.16% (active); in assay [2], 5.73% (active); in assay [3], 22.1%; in assay [4], 17.1%; in assay [5], 9.41% (active); in assay [6], -4.7% (active). For the same molecule, the growth in assay [7] is -4.94% (active); in assay [8], 4.03% (active); in assay [9], -2.2% (active); in assay [10], 7.57% (active); in [11], 11.7%; in [12] it was -7.3% (active). The growth in assay [13] is 3.94% (active); in assay [14], 14.3%; in assay [15], -53.6% (active); in [16], 13.9%; in assay [17], -21.9% (active); in assay [18], 0.163% (active). Also, the growth is 3.11% (active) in [19] and 4.04% (active) in assay [20].
`COC12C=C/C(=C(/C(=O)OCCSc3ccnn3C)C(=O)CCCCCCCCC3(OC)C=C/C(=C(/C(=O)OCCSc4ccnn4C)C(=O)CCCCCCCC1)O3)O2`: the growth in [1] is -44% (active); in [2], -53.6% (active); in [3], 11.6%; in assay [4], 27.9%; in assay [5], 3.85% (active); in [6] it was -18.9% (active). Also, the growth in assay [7] was -17.3% (active); in assay [8], 5.51% (active); in assay [9] it was -29.2% (active); in assay [10], -41.7% (active); in [11], 23%; in assay [12] it was 1.16% (active). Also, the growth in assay [13] is -32.2% (active); in assay [14], -11% (active); in [15], -79.1% (active); in [16], 16%; in assay [17], -3.35% (active); in assay [18] it was -0.264% (active). Also, the growth in assay [19] is 40.3%; in [20], -3.79% (active).
As for `N#Cc1ccccc1-c1ccc(CN2C(=O)S/C(=C\c3ccc(Br)cc3)C2=O)cc1`, the growth in assay [1] is 96.6%; in assay [2], 86.9%; in assay [3], 101%; in [4] it was 94.8%; in assay [5] it was 106%; in [6], 94.6%. Also, the growth is 94.8% in assay [7]; 97.3% in [8]; 99.3% in assay [9]; 111% in [10]; 105% in assay [11]; 93.8% in assay [12]. Besides, the growth was 96.8% in assay [13]; 95.9% in assay [14]; 104% in [15]; 99.4% in assay [16]; 93.1% in assay [17]; 99.7% in [18]. Moreover, the results for the growth in [19] and in assay [20] were 92.3% and 98.2%, respectively.
